TTR transcr act: activators of transthyretin transcription. SH-SY5Y TTR promoter Gaussia luciferase, luminescence; 100% = recombinant luciferase protein wells. activation, % at 16.7 µM. 92,000 compounds, 1.3% hits;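 active = activation above the mean of all tested compounds plus 3 SD, cut at about 9.5% in these data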;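 also: cells exposed to compounds for one day before reading; 0% = median of all test compound wells on the plate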
HuH7 TTR inh: counter-screen for TTR activators: TTR transcription inhibitors in HuH7 cells; shares compounds with TTR transcr act; HuH7 TTR promoter-Gaussia luciferase reporter, luminescence; inhibition, % at 16.7 µM; 1,100 compounds, 4% hits; AID 1117279;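 active = average inhibition above the solvent-only control wells' mean plus 3 SD, cut at about 15% in these data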;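 also: 0% = cells with DMSO only and 100% = cells with inhibitor control FD; inhibitors lower well luminescence so higher value means more inhibition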
TTR act confirm: confirmation of human transthyretin transcription activators; shares compounds with TTR transcr act; AID 1117280; activation, % at 16.7 µM; SHSY5Y TTR promoter Gaussia luciferase, luminescence; 100% = purified Lucia enzyme wells, no cells; 1,100 tested, under 10 active;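 active = mean activation above a set limit taken from the earlier primary screen, cut at about 11% in these data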;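 also: 0% = DMSO-treated cells and 100% = recombinant Lucia luciferase without cells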
* = called active by the depositor; ! = not active in a repeat. Many of the other results were omitted from the sample, so hits are more common in it than they were.

SMILES	TTR transcr act	others
Cc1nn2cc(-c3cccc(Cl)c3)cnc2c1Cl	-0.9
COc1cc(SC)ccc1C(=O)NCc1ccc(C)cc1	-2.1
CCN(C(=O)[C@@H](C)[C@@H](O)c1ccc(C(C)=O)cc1)c1ccccc1	11.3*	HuH7 TTR inh=-4.1;TTR act confirm=-0.4
COc1ccc(C(=O)Nc2ccc(C(=O)N3CCCC3)cc2)cc1[N+](=O)[O-]	0.5
O=C(COC(=O)CCSc1ccccc1Cl)Nc1ccc(F)cc1F	10.0*	HuH7 TTR inh=-6.0;TTR act confirm=3.4
Cc1ccccc1-c1nc(CSc2nc3c(c(=O)[nH]2)CCC3)c(C)o1	1.3
COC(=O)C1CN(CCc2ccccc2)CCS(=O)(=O)N1Cc1ccccc1F (stereo not drawn)	2.9
CCOC(=O)[C@@]12CCC3=C1N(CCC3)C(=O)[C@H](CC(=O)NCCCCc1ccccc1)C2	-0.9
O=C(NCCCn1ccnc1)c1cc(C2CC2)on1	10.3*	HuH7 TTR inh=-2.1;TTR act confirm=0.6
Oc1ccc(C(=S)N2CCCCC2)cc1	10.4*	HuH7 TTR inh=1.8;TTR act confirm=-0.6
Cc1cc(C)cc(-n2ncc3c2CCCC3NC(=O)c2cc(C)[nH]n2)c1 (stereo not drawn)	-1.9
CC(C)N1CCc2c(-c3nc4ccccc4s3)csc2C1	-0.8
CCN(CC)CCC(=O)NN	0.1
CCCCNS(=O)(=O)/C=C/c1cc2c(cc1CNC(=O)OC(C)(C)C)OCO2	-0.8
COc1cccc(C(=O)OCC(=O)N2CCc3ccccc32)c1OC	11.7*	HuH7 TTR inh=-16.8;TTR act confirm=1.3
CCN(CC)C(=O)Cn1c2ccccc2c2nc3n(c(=O)c21)CCS3	-1.0
O=C(Cc1ccccc1)N1O[C@H]2C=C[C@@H]1C2	1.1
COC(=O)c1ccc(CSc2nc3ccccc3s2)o1	-1.2
COc1ccc(CCNC(=O)Nc2ccc3c(c2)[C@@]2(CC(=O)N(CC(C)C)C2c2ccccc2)C(=O)N3C)cc1OC (stereo partly drawn)	0.1
CC1CC(C)CN(C(=O)c2cccc(NC(=O)CC3SC(N4CCCCC4)=NC3=O)c2)C1 (stereo not drawn)	4.2
COc1ccc(Oc2c(-c3cccs3)cnn(-c3ccc(C)cc3)c2=O)cc1	-0.2
O=C1C2C3C=CC(C3)C2C(=O)N1c1ccc(-c2nc(-c3ccccc3)nc3ccccc23)cc1 (stereo not drawn)	-0.6
COc1ccccc1NC(=O)c1ccc2c(c1)N(CC(=O)NC(C)C)C(=O)C(C)(C)O2	-0.8
COc1ccc(N(CC(=O)N/N=C/c2ccc(OC3CSC3)cc2)S(=O)(=O)c2ccccc2)cc1	0.3
O=C(COc1ccccc1)Nc1ccc(-c2nnc(-c3ccco3)o2)cc1	19.1*	HuH7 TTR inh=-1.4;TTR act confirm=-0.7
SMILES	TTR transcr act	others
COc1ccc(C(=O)N/N=C/c2ccc(OC(=O)c3cccc4ccccc34)c([N+](=O)[O-])c2)cc1	-2.5
Cc1cc(C(=O)O)c(C)o1	0.6
CCOC(=O)c1cc2cc(F)ccc2nc1C	23.4*	HuH7 TTR inh=-3.5;TTR act confirm=-0.8
COc1ccc(Nc2nc(C)cc(C)c2C(N)=O)cc1	-1.5
COc1ccc(-c2ccnc3c(Br)c(C)nn23)cc1	1.1
Cc1ccc(N/C=C2\CCCCC2=O)nc1	9.9*	HuH7 TTR inh=-8.5;TTR act confirm=-0.3
Cc1ccc(N/C=C2\CCCCC2=O)c(C)c1	1.8
COc1ccc(/C=C2/CN(Cc3ccc(OC)cc3OC)C3=NC(c4ccc5ccccc5c4)CC(=O)N32)cc1 (stereo not drawn)	-1.2
CCCCn1c(N)c(N(CC(C)C)C(=O)Cn2c(=O)oc3ccccc32)c(=O)[nH]c1=O	-0.7
C[C@H](c1ccccc1)N1C[C@@H](COCc2ccccc2)Oc2cccc(F)c2S1(=O)=O	4.1
Cc1oc(-c2ccccc2)nc1CSc1nc2c(c(=O)[nH]1)CCC2	14.0*	HuH7 TTR inh=-32.0;TTR act confirm=0.3
CCOC(=O)C1=C(c2ccccc2)OC(N)=C(C#N)C1c1ccco1 (stereo not drawn)	13.5*	HuH7 TTR inh=-4.5;TTR act confirm=0.0
O=C(Nc1ccc(F)cc1)c1ccccc1NC(=O)C1CCCCC1C(=O)O (stereo not drawn)	-0.8
CCn1nnc(C(=O)O)c1C(=O)O	9.9*	HuH7 TTR inh=-8.8;TTR act confirm=-0.6
CCCCOCCCNC(=O)C[C@H]1C[C@@]2(C(=O)OC)C(=C[C@H](COCc3ccccc3)O[C@@H]2C)N(CCc2ccc(OC)c(OC)c2)C1=O	0.2
O=C(NCc1ccc(F)cc1)c1cc(S(=O)(=O)N2CCCCC2)c[nH]1	-1.6
Nc1ccc(Br)cc1C(=O)O	1.6
OCCNCc1ccc(OC2CCCC2)cc1	5.5
c1ccc(-c2cc(-c3ccncc3)nc3ccc4ccccc4c23)cc1	10.8*	HuH7 TTR inh=11.8;TTR act confirm=-0.9
C/C(=N/NC(=O)Cc1c(C)[nH][nH]c1=O)c1ccc(O)cc1	-0.1
Fc1cccc(CNC2CCC23CCC(c2ccccc2)CC3)c1 (stereo not drawn)	-0.3
COc1ccc(OCC(=O)NNC(=O)C(=O)Nc2cc(OC)ccc2OC)cc1	1.6
CN1C2Cc3c(n(C)c4ccccc34)C1CC=C2CO (stereo not drawn)	2.9
CC(C)CC1(C)NC(=O)N(CC(=O)Nc2ccc3c(c2)CCC3)C1=O (stereo not drawn)	11.1*	HuH7 TTR inh=-25.9;TTR act confirm=0.7
CN(C)[C@@H]1CCN(c2cccc3c2S(=O)(=O)N2CC[C@@H](C2)O3)C1	0.8
SMILES	TTR transcr act	others
N#CCCN(CCCN1CCOCC1)CN1C(=O)c2ccccc2C1=O	31.4*	HuH7 TTR inh=-9.6;TTR act confirm=-0.7
COc1ccc2nc(NC(=O)CSc3n[nH]c(N)n3)sc2c1	-0.8
Cn1nccc1C(=O)N/N=C/c1cccnc1	-1.6
CCOC(=O)[C@]12CCCC=C1N(CCCOC)C(=O)[C@@H]2CC(=O)NCC1CCCCC1	0.7
C#CCN1C(=O)[C@@](O)(c2cccn2C)c2cc(F)ccc21	-1.5
CC(C)C(OC(=O)Cn1nnc2ccccc21)C(=O)NC1CCCC1 (stereo not drawn)	5.5
CN1C(C(=O)NCc2cccc(Br)c2)CC2Cn3c(nc4cc5ccccc5cc43)C21 (stereo not drawn)	-0.4
CS(=O)(=O)c1cccc(C(=O)Nc2ccc3c(c2)OCCCO3)c1	-2.3
CC(c1ccccc1)C(OC(=O)c1cccc([N+](=O)[O-])c1C(=O)O)c1ccccc1 (stereo not drawn)	2.0
Cc1ccc(CCNC(=O)c2cc(S(=O)(=O)N3CCCCC3)c[nH]2)cc1	-1.9
O=C(NCCCCNC(=O)c1cccs1)c1cccs1	0.7
CN(Cc1ccco1)c1ncnc2ccc(-c3ccc4c(c3)OCO4)cc12	27.0*!	HuH7 TTR inh=-6.5;TTR act confirm=0.4
N#Cc1cccc(NC(=O)CCn2ccnc2)c1	2.4
Cc1cc(C(=O)NNC(=O)Nc2ccc(Cl)cc2)no1	-0.3
COC(=O)[C@]12C[C@H](CC(=O)NCc3cccc(C(F)(F)F)c3)C(=O)N(Cc3ccc4c(c3)OCO4)C1=C[C@H](C(C)C)O[C@@H]2C1CC1	1.5
O=C1OCC/C1=C\NCCCCCCCCN/C=C1\CCOC1=O	0.2

Assay outcomes deposited in PubChem BioAssay by The Scripps Research Institute Molecular Screening Center.
